# The panel holds about 83,000 compounds, 20% with a hit somewhere; the sample as a whole holds those more often.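 Testing used 96-well plates and a 48-hour single-concentration exposure. Example: -40 means 40% of the starting cells died.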 A number with no mark means an inactive call. Activity calls are given as the source filed them. Rule for the calls: active = growth percent below 10; inactive = the rest.
# How the values were obtained:
# Test in all cases: NCI-60 one-dose screen, 48 h (100 = growth as untreated, 0 = no growth, -100 = all killed)
# Conditions in all cases: 10 µM unless noted
# NCI-H226 lung = tested on: NCI-H226 lung
# NCI-H322M lung = tested on: NCI-H322M lung
# HOP-62 NSCLC = tested on: HOP-62 NSCLC
# NCI-H460 lung = tested on: NCI-H460 lung
# HOP-92 NSCLC = tested on: HOP-92 NSCLC
# NCI-H522 lung = tested on: NCI-H522 lung
# A549/ATCC NSCLC = tested on: A549/ATCC NSCLC
# 786-0 renal = tested on: 786-0 renal
# COLO 205 colon = tested on: COLO 205 colon
# DU-145 prostate = tested on: DU-145 prostate
# K-562 leukemia = tested on: K-562 leukemia
# MALME-3M melanoma = tested on: MALME-3M melanoma
# MDA-MB-231 breast = tested on: MDA-MB-231 breast
# RXF 393 renal = tested on: RXF 393 renal
# SF-268 CNS = tested on: SF-268 CNS
# SF-295 CNS = tested on: SF-295 CNS
# SF-539 CNS = tested on: SF-539 CNS
# UACC-257 melanoma = tested on: UACC-257 melanoma
# M14 melanoma = tested on: M14 melanoma
Compound,growth (NCI-H226 lung),growth (NCI-H322M lung),growth (HOP-62 NSCLC),growth (NCI-H460 lung),growth (HOP-92 NSCLC),growth (NCI-H522 lung),growth (A549/ATCC NSCLC),growth (786-0 renal),growth (COLO 205 colon),growth (DU-145 prostate),growth (K-562 leukemia),growth (MALME-3M melanoma),growth (MDA-MB-231 breast),growth (RXF 393 renal),growth (SF-268 CNS),growth (SF-295 CNS),growth (SF-539 CNS),growth (UACC-257 melanoma),growth (M14 melanoma)
CCNC(=O)c1[nH]cc(-c2ccccc2)c1-c1cc(OC)c2c(c1OC)OCO2,86.9%,93.7%,91.8%,108%,83.9%,93.4%,96%,101%,111%,112%,94%,110%,97.2%,102%,97.6%,100%,102%,102%,95.8%
CCN(c1ccc(Cl)cc1)c1nc(-c2ccc([N+](=O)[O-])cc2)cs1,91.9%,86.7%,99.6%,99.6%,83.6%,82.8%,97.6%,89%,113%,103%,88.9%,80.5%,90.6%,113%,110%,100%,99.6%,104%,99.7%
O=[N+]([O-])c1ccc(S(=O)(=O)N2CCN(C3=NS(=O)(=O)c4ccccc4N3c3ccccc3)CC2)cc1,104%,99.6%,99.7%,115%,-0.794% (active),94.5%,96.3%,96.7%,117%,117%,84.9%,106%,99.2%,91.7%,101%,91.2%,103%,101%,113%
Fc1ccc(Nc2nc3nonc3nc2Nc2ccc(I)cc2)cc1,-17.5% (active),1.66% (active),-23.7% (active),2.95% (active),-25.9% (active),-20.2% (active),2.73% (active),-11.1% (active),–,23%,6.8% (active),-25.6% (active),-23.5% (active),-10.2% (active),22%,-43.6% (active),7.05% (active),-24.5% (active),-3.95% (active)
O=C(N/N=C/c1ccc(F)cc1)c1ccc(C(F)(F)F)nc1Nc1cccc(C(F)(F)F)c1,9.45% (active),-14.5% (active),-14.1% (active),–,-25.2% (active),-15.9% (active),-10.9% (active),-29.7% (active),7.69% (active),17.9%,-6.25% (active),2.96% (active),-11.5% (active),-10.7% (active),9.8% (active),-44.5% (active),-0.388% (active),-2.34% (active),–
C#CCOc1cccc(Nc2ncnc3ccc(NC(=O)CCl)cc23)c1,21%,-18.8% (active),-35.4% (active),-19.9% (active),-76.5% (active),-76.3% (active),-38.6% (active),-81.9% (active),-64.6% (active),-1.66% (active),-13.1% (active),-76.3% (active),-37.8% (active),-77.1% (active),-8.71% (active),-67.7% (active),-86.6% (active),-67.1% (active),-47.8% (active)
